The values below come from article PMC7862700, “An all-to-all approach to the identification of sequence-specific readers for epigenetic DNA modifications on cytosine”.

What all share (assay): DAPPL (digital affinity profiling via proximity ligation, sequencing); 10 mM Tris-HCl pH 7.5, 50 mM NaCl, 1 mM DTT, 4% glycerol, room temperature, 30 min; GST-TFs on glutathione beads, 16-mer random dsDNA library, 0.1% formaldehyde crosslink after washing; high values mean tight binding
One assay concerns the target T1, FEV (Homo sapiens, UniProt Q99581 1-238).
T1 sequence: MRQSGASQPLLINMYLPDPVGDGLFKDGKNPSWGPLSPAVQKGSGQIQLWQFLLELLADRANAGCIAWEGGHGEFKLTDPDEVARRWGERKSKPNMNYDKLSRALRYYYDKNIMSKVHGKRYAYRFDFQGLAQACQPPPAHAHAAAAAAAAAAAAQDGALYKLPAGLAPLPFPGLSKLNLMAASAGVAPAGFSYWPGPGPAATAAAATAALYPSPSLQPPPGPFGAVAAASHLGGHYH
Particulars: protein: recombinant; tags: N-terminal GST; dsDNA, one strand shown. The procedure, abridged:
(§1)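 Beads coated with glutathione captured GST-fused human transcription factors that had been expressed in yeast, and the factors were then given DNA barcodes and pooled with a tag-only sample. The pools were incubated with 200 nmole of a random double-stranded 16-mer DNA library in Tris/NaCl/DTT/glycerol buffer for 30 min at room temperature, washed, crosslinked with 0.1% formaldehyde and proximity-ligated with BsaI/T4 ligase at 37 °C for 1 h. PCR amplification and Illumina NextSeq500 sequencing came last. Binding signal is each hexamer's read frequency for a factor divided by its frequency for the tag-only sample.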

The next assay addresses ETV5 (Homo sapiens, UniProt P41161 1-510). The note with it: protein: recombinant; tags: N-terminal GST; dsDNA, one strand shown. The procedure, abridged: as §1
Another assay concerns the target HSF1 (Homo sapiens, UniProt Q00613 1-529). The note with it: protein: recombinant; tags: N-terminal GST; chain copies: 3; dsDNA, one strand shown. The procedure, abridged:
as §1

The next assay addresses T2, SPIC (Homo sapiens, UniProt Q8N5J4 1-248).
T2 sequence: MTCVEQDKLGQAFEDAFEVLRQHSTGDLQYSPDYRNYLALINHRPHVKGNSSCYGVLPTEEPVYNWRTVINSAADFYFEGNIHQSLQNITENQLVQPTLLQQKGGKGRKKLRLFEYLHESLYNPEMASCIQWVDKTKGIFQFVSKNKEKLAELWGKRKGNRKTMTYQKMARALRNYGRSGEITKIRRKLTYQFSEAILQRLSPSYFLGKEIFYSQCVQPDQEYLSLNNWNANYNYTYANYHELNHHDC
The note with it: protein: recombinant; tags: N-terminal GST; dsDNA, one strand shown. The procedure, abridged:
as §1

Another assay concerns the target ELF4 (Homo sapiens, UniProt Q99607 1-663). Particulars: protein: recombinant; tags: N-terminal GST; dsDNA, one strand shown. The procedure, abridged:
as §1

In a further assay the target is T3, ELK4 (Homo sapiens, UniProt P28324-2 1-405).
T3 sequence: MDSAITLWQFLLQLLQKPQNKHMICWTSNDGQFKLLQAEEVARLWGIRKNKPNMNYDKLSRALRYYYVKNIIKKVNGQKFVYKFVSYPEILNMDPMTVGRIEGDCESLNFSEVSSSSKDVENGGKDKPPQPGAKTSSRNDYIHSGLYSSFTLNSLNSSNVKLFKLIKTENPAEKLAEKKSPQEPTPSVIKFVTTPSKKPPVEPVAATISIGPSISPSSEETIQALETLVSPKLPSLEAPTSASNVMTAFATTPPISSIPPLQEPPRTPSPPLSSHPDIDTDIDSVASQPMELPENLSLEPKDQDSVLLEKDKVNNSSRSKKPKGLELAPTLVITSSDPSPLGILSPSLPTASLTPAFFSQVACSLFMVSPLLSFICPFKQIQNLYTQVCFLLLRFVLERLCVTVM
Particulars: protein: recombinant; tags: N-terminal GST; dsDNA, one strand shown. Summed up: as §1

A further assay deals with T4, ETV2 (Homo sapiens, UniProt O00321 1-342).
T4 sequence: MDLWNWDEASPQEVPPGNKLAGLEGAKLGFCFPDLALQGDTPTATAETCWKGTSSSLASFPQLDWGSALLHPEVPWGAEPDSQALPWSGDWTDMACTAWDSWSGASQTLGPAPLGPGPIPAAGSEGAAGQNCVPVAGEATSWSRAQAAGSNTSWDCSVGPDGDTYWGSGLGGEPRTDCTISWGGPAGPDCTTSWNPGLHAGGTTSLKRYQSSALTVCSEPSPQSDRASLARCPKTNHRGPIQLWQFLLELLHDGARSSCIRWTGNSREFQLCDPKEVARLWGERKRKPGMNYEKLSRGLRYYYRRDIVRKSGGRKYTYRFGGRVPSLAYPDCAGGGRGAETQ
Particulars: protein: recombinant; tags: N-terminal GST; dsDNA, one strand shown. Summed up:
as §1

In a further assay the target is T5, ELF3 (Homo sapiens, UniProt P78545 1-371).
T5 sequence: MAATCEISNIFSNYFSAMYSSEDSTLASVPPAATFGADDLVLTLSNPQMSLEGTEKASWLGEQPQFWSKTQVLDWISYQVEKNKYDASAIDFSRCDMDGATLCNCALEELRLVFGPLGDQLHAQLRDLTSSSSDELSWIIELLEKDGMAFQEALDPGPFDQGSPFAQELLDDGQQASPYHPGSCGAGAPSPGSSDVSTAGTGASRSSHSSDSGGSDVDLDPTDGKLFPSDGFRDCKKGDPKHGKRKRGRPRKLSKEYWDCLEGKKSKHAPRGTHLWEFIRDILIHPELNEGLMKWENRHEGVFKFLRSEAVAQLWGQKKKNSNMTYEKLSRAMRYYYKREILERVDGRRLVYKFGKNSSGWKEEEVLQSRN
The note with it: protein: recombinant; tags: N-terminal GST; dsDNA, one strand shown. The procedure, abridged:
as §1

The target of another assay is CRX (Homo sapiens, UniProt O43186 1-299). Particulars: protein: recombinant; tags: N-terminal GST; dsDNA, one strand shown. The procedure, abridged:
as §1

Another assay concerns the target ETV1 (Homo sapiens, UniProt P50549 1-477). Particulars: protein: recombinant; tags: N-terminal GST; dsDNA, one strand shown. Summed up:
as §1

The next assay addresses T6, ERF (Homo sapiens, UniProt P50548 1-548).
T6 sequence: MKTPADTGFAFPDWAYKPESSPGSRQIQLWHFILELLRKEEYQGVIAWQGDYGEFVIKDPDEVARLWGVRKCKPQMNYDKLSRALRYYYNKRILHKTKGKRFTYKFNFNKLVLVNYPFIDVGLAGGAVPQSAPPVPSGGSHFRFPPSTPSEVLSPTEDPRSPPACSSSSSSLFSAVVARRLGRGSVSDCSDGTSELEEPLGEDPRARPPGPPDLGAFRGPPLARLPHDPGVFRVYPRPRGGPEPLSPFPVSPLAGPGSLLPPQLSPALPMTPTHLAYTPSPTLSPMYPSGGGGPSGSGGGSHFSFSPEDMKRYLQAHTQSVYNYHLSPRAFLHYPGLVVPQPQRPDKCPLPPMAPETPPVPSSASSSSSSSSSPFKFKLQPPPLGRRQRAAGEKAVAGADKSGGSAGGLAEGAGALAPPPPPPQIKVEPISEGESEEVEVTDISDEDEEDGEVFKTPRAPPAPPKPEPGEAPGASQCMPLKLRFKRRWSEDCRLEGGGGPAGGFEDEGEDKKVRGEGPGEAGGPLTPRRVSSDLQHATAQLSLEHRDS
The note with it: protein: recombinant; tags: N-terminal GST; dsDNA, one strand shown. The procedure, abridged: as §1

A further assay addresses T7, ETV3L (Homo sapiens, UniProt Q6ZN32 1-361).
T7 sequence: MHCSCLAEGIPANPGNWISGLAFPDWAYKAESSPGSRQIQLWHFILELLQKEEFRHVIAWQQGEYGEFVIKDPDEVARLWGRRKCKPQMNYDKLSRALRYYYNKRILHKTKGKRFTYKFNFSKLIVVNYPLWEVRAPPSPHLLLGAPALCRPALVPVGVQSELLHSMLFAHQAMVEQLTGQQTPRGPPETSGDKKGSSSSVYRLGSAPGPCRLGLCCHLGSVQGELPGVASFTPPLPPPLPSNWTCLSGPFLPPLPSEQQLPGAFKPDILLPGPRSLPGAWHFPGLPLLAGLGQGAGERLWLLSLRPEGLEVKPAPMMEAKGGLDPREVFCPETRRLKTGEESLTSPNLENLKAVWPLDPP
Particulars: protein: recombinant; tags: N-terminal GST; dsDNA, one strand shown. The procedure, abridged:
as §1

Another assay has as its target T8, ETS2 (Homo sapiens, UniProt P15036 1-469).
T8 sequence: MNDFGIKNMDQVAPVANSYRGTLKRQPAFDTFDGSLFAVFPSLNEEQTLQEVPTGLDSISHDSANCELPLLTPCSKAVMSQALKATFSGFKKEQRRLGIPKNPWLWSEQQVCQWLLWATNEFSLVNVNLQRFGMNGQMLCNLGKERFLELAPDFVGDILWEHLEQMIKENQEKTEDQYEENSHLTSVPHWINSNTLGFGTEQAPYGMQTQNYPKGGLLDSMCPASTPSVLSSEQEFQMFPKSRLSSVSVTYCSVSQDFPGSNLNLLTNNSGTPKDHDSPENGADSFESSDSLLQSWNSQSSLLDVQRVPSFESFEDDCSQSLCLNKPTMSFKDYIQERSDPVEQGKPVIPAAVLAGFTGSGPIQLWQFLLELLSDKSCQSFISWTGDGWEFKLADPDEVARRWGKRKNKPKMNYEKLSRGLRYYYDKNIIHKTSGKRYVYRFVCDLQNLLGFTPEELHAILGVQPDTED
Particulars: protein: recombinant; tags: N-terminal GST; dsDNA, one strand shown. Summed up:
as §1

The target of a further assay is T9, SPDEF (Homo sapiens, UniProt O95238 1-335).
T9 sequence: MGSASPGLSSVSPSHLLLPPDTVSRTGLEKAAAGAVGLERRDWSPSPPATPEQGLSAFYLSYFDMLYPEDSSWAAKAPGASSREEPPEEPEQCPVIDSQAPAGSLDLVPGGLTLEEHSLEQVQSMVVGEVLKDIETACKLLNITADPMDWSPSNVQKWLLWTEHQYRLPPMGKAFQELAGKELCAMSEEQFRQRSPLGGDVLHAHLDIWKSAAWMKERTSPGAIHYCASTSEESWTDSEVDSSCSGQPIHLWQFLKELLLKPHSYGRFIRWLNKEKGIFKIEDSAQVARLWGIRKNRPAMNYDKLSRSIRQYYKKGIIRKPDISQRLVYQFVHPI
The note with it: protein: recombinant; tags: N-terminal GST; dsDNA, one strand shown. Summed up:
as §1

Another assay deals with T10, ETV7 (Homo sapiens, UniProt Q9Y603 1-341).
T10 sequence: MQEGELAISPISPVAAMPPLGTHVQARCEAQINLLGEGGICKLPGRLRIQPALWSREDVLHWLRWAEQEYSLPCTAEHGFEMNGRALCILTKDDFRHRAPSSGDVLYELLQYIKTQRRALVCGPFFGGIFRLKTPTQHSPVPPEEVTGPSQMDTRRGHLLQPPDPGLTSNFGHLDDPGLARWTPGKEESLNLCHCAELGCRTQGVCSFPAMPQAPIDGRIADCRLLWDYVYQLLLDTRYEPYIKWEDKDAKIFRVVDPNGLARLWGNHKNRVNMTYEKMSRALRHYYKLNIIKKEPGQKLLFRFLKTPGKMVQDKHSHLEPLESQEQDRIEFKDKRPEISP
The note with it: protein: recombinant; tags: N-terminal GST; dsDNA, one strand shown. The procedure, abridged:
as §1

In the next assay the target is T11, ELF5 (Homo sapiens, UniProt Q9UKW6-2 1-255).
T11 sequence: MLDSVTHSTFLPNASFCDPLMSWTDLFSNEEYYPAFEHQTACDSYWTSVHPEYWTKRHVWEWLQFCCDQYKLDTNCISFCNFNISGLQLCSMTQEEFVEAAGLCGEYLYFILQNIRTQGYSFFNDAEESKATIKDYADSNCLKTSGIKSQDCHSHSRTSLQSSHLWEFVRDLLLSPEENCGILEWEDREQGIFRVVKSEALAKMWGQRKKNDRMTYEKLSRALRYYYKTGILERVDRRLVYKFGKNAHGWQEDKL
Particulars: protein: recombinant; tags: N-terminal GST; dsDNA, one strand shown. Summed up: as §1

A further assay deals with T12, ETV3 (Homo sapiens, UniProt P41162-2 1-143).
T12 sequence: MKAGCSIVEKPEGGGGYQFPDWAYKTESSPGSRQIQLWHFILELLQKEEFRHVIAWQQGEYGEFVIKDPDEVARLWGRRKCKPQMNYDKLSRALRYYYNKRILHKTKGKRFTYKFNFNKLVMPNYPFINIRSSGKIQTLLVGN
The note with it: protein: recombinant; tags: N-terminal GST; dsDNA, one strand shown. The procedure, abridged: as §1

The next assay concerns the target ETV6 (Homo sapiens, UniProt P41212 1-452). Particulars: protein: recombinant; tags: N-terminal GST; dsDNA, one strand shown. Summed up: as §1

ETV5, sequence (P41161 whole entry): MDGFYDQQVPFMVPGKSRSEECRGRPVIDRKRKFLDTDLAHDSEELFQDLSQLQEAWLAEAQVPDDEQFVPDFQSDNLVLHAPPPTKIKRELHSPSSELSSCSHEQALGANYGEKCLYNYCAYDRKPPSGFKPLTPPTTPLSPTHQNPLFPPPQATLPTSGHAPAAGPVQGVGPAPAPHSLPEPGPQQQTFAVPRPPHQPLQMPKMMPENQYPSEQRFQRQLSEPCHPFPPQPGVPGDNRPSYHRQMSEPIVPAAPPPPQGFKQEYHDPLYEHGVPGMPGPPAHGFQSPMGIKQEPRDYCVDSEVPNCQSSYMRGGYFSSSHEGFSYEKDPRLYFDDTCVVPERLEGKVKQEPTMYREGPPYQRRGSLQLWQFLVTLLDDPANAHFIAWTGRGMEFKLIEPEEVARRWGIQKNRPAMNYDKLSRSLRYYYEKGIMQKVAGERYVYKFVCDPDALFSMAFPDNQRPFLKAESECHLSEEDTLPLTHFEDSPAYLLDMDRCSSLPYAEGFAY
ELF4, sequence (Q99607 whole entry): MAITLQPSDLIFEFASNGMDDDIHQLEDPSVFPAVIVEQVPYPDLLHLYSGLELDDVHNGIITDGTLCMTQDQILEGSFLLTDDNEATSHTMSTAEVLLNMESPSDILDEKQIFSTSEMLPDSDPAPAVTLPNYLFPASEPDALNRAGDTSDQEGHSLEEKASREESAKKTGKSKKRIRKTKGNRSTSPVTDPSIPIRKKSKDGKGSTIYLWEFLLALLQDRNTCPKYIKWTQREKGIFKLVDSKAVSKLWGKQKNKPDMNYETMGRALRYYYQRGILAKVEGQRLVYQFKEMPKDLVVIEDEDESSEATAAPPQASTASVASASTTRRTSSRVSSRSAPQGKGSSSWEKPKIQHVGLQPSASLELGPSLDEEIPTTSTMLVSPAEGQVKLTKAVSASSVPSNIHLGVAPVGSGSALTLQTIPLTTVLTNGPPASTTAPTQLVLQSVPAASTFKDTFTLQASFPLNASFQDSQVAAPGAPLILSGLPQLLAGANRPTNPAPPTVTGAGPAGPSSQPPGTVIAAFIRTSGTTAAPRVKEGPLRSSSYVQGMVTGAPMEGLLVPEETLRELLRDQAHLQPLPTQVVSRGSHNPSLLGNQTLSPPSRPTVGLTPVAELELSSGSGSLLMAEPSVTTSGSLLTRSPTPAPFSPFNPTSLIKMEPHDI
HSF1, sequence (Q00613 whole entry): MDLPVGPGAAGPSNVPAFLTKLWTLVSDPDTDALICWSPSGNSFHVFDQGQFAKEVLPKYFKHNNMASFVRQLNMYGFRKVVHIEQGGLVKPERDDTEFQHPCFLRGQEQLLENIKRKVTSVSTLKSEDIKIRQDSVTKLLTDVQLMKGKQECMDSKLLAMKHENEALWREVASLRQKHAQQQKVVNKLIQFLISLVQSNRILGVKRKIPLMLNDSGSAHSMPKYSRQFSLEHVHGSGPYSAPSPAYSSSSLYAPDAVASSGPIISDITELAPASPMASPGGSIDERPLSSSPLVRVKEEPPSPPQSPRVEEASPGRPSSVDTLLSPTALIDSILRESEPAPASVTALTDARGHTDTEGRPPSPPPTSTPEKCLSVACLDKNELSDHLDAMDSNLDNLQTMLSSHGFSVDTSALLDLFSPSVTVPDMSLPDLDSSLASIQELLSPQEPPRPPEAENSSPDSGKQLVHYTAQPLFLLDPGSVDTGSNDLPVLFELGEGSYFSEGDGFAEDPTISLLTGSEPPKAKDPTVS
ETV1, sequence (P50549 whole entry): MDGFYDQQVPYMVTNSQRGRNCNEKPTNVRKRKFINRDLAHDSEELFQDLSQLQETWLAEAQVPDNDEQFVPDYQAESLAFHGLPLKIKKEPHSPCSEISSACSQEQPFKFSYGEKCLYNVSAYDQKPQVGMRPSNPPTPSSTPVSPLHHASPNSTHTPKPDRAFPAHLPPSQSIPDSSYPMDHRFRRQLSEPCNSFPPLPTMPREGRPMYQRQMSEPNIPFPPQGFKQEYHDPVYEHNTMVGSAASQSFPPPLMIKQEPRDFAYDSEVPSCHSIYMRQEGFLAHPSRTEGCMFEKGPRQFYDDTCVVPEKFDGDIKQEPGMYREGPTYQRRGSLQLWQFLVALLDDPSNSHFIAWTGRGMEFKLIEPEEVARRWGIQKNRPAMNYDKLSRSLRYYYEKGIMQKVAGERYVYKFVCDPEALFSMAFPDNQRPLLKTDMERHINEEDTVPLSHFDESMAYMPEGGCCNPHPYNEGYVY
ETV6, sequence (P41212 whole entry): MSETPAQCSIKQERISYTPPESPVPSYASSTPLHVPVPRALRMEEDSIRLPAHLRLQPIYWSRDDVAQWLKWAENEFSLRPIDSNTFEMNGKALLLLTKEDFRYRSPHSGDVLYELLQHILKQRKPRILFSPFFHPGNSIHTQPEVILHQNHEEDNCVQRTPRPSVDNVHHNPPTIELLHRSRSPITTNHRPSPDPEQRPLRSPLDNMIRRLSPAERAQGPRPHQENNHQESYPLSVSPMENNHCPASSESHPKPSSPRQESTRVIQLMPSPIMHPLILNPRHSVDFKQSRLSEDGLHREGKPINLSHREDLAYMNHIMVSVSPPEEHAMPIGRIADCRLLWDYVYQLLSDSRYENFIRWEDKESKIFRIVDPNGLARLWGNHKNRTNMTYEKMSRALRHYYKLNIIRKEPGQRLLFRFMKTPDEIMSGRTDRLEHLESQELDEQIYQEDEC
CRX, sequence (O43186 whole entry): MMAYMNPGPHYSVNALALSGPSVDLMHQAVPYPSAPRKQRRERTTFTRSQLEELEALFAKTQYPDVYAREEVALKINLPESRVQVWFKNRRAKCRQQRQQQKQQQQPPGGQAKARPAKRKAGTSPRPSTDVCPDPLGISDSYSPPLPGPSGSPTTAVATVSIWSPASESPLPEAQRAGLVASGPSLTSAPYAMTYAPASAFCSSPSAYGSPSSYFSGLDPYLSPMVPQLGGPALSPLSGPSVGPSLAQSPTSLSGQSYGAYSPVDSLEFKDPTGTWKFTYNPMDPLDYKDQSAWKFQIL

For the sequence TTGGGG, the binding signal in the assay with FEV was 1.17 fold enrichment (6-mer frequency, TF over GST control); in the assay with ETV5, 1.24 fold enrichment (6-mer frequency, TF over GST control); with HSF1 it was 1.11 fold enrichment (6-mer frequency, TF over GST control); with SPIC, 1.21 fold enrichment (6-mer frequency, TF over GST control); in the assay with ELF4, 1.24 fold enrichment (6-mer frequency, TF over GST control); with ELK4, 1.34 fold enrichment (6-mer frequency, TF over GST control). Also, the binding signal was 1.17 fold enrichment (6-mer frequency, TF over GST control) with ETV2; 1.24 fold enrichment (6-mer frequency, TF over GST control) with ELF3; 1.23 fold enrichment (6-mer frequency, TF over GST control) with CRX; 1.38 fold enrichment (6-mer frequency, TF over GST control) with ETV1; 1.39 fold enrichment (6-mer frequency, TF over GST control) in the assay with ERF; 1.3 fold enrichment (6-mer frequency, TF over GST control) with ETV3L. In addition, the binding signal in the assay with ETS2 is 1.25 fold enrichment (6-mer frequency, TF over GST control); with SPDEF it was 1.17 fold enrichment (6-mer frequency, TF over GST control); in the assay with ETV7 it was 1.12 fold enrichment (6-mer frequency, TF over GST control); with ELF5 it was 1.14 fold enrichment (6-mer frequency, TF over GST control); with ETV3 it was 1.13 fold enrichment (6-mer frequency, TF over GST control); with ETV6, 1.26 fold enrichment (6-mer frequency, TF over GST control).
